Assay results published in PubChem BioAssay AID1825 (The Scripps Research Institute Molecular Screening Center, 2009).
Screen size: about 290,000 compounds; about 2,300 (0.79%) were called active. Cut-off read from the data, not from the text of the source: active = inhibition above about 22%; inactive = the rest. This excerpt belongs to a sample that is enriched for actives.

test: cytotoxicity in IEC-6 intestinal epithelial cells, primary screen, cytotoxicity control for KLF5 inhibitor project, cell-based, luminescence (AID 1825); conditions: IEC-6 cytotoxicity, luminescence viability; at 5 µM; hits give high values;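 note: 0% = plate median of test compound wells and 100% = cytotoxic reference compound wells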

Compound	inhibition
COc1ccc(-c2nn(CCC#N)cc2C(=O)O)cc1	-8.6% (inactive)
COc1cc(-n2c(=S)[nH]c3ccc(C)cc3c2=O)c(Cl)cc1Cl	27.3% (active)
CC1=CC(=Cc2sc3ccccc3[n+]2C)C=C(C)O1	25.9% (active)
CCOc1cccc(=NC2CCCCC2)c2c(C)[nH]c(C)c12	-11.4% (inactive)
COc1cc2nc(N3CCN(C(=O)[C@@H]4CCCO4)CC3)nc(N)c2cc1OC	-0.7% (inactive)
CC(=O)Nc1ccc(C(=O)C(Cc2ccccc2)N(C)C)cc1 (stereo not given)	-0.8% (inactive)
O=c1c2ccccc2nc(/C=C/c2ccco2)n1-c1ccccc1O	-4.9% (inactive)
COc1ccc(N2C(=O)/C(=C/c3ccco3)C(=O)NC2=S)cc1	-11.8% (inactive)
COc1cc(Cn2c(N)c(C(=O)NCc3ccco3)c3nc4ccccc4nc32)cc(OC)c1OC	7.4% (inactive)
COc1ccc(C(=O)CC2C(=O)N(C)C(=O)N(C)C2=O)cc1	2% (inactive)
Cc1cc2ccccn2c1C(C[N+](=O)[O-])c1c(F)cccc1Cl (stereo not given)	47.4% (active)
CCc1nc2ccccc2c(=O)n1-c1cccc(OC)c1	-0.6% (inactive)
CCCCCCCCCCCCn1ccc(=N)cc1	78.8% (active)
COc1ccc(-c2nn(CCC#N)cc2C(=O)Nc2ccc(C(C)=O)cc2)cc1	-1.6% (inactive)
Cc1nc2ccccc2c(=O)n1-c1ccc(Cl)cc1Cl	-4.8% (inactive)
CC(=O)c1c(C)n(C(C)C)c2ccc(O)cc12	3.8% (inactive)
CCOP(=S)(OCC)C(O)CCCCCn1c(=O)c(F)cn(C2CCCO2)c1=O (stereo not given)	-1.2% (inactive)
CN(C)CC1Oc2ccccc2OC1(O)c1ccccc1 (stereo not given)	10.6% (inactive)
CN(c1ccccc1)c1ccc([N+](=O)[O-])c2nonc12	13.2% (inactive)
COc1cccc(N2C(=O)NC(=O)/C(=C\c3ccc([N+](=O)[O-])s3)C2=O)c1	-9.9% (inactive)
